Laboratory results taken from paper PMC4336329 (PLoS ONE, 2015).
Out of some 310,000 compounds screened, about 14,000 (4.5%) showed an effect of 50% or more. Effects have a minus sign here. This is one part of a sample in which strong results are shown more often than they occur.

molecular target: human ether-à-go-go-related gene (hERG) potassium channel (human, UniProt Q12809); assay: primary screen, population patch clamp on CHO cells stably expressing hERG; higher = less effect of the substance
Sequence (Q12809 whole entry, looked up): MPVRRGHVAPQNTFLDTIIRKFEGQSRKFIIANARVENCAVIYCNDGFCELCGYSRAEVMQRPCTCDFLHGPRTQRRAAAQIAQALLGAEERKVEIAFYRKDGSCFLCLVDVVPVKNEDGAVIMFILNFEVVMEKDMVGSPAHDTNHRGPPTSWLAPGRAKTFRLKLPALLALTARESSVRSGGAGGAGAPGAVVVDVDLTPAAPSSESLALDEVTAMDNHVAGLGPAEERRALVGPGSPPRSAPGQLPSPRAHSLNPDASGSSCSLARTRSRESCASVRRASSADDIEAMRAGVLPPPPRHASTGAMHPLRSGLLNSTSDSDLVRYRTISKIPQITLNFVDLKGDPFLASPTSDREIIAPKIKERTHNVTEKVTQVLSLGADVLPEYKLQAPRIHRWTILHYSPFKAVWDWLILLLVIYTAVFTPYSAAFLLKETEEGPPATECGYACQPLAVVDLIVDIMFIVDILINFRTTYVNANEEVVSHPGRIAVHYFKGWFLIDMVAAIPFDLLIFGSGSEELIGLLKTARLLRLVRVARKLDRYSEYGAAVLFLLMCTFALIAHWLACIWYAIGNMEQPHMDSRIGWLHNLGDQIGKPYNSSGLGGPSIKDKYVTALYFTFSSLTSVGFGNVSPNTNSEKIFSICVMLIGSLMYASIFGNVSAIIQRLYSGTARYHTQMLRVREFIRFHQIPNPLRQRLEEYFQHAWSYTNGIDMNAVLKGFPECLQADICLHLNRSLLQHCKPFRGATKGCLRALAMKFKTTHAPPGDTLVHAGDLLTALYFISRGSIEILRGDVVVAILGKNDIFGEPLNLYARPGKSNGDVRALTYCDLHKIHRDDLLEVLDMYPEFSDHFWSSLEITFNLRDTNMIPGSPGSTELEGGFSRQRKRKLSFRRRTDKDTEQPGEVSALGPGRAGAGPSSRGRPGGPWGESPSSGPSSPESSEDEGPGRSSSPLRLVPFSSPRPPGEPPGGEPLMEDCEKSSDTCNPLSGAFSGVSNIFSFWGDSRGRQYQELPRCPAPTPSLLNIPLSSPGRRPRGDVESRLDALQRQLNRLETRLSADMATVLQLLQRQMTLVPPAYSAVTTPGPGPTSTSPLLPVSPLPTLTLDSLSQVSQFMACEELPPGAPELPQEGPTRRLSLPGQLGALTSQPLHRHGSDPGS
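Also: peak tail current of the secondary pulse compared with the same well before compound.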

| SMILES | hERG current change (%, negative = inhibition) at 10uM [%] |
| --- | --- |
| Cc1nn(C)c(=O)n1N(C)c1ncc(C(F)(F)F)cc1Cl | 23.8 |
| O=C(CN1CCCCCC1)Nc1cccc(NC(=O)CN2CCCCCC2)c1 | 13 |
| Cc1ccccc1-c1nc(CN2CCC(C(=O)NCc3cccs3)CC2)c(C)o1 | -70.5 |
| CN(C)CCCNCCNC(=O)/C=N\O.Cl | -65.4 |
| CCOc1ccc2nc(N3CCCC(C(=O)NC4CCCC4)C3)sc2c1 (stereo not drawn) | -0.903 |
| O=C(Nc1ccccc1Cl)OC1CN2CCC1CC2 (stereo not drawn) | -32.9 |
| COCCOC(=O)C1=C(C)N=C2SCCC(=O)N2C1c1cccs1 (stereo not drawn) | 13.8 |
| Cc1ccnc2c(N3C(=O)C4C5c6ccccc6C(c6ccccc65)C4C3=O)cccc12 (stereo not drawn) | -2.78 |
| CCc1cc(C(=O)OC)c(NC(=O)CSc2nccn2C)s1 | -56.9 |
| COc1ccc(CN2CCNCC2)c(OC)c1OC | 9.67 |
| COc1ccc(Nc2nc(N)nc(CSc3nccn3C)n2)cc1 | 4.64 |
| CCn1ccnc1CN1CCCC(C(=O)c2cc(F)ccc2OC)C1 (stereo not drawn) | -33 |
| CN1CCN(C(=O)CCc2ncc(C(F)(F)F)cc2Cl)CC1 | 11.7 |
| CC(=O)Nc1cc(C(=O)N2CCC3(CC2)OCCO3)ccc1Sc1ccc(C)cc1 | -16 |
| CCCCCN(C(=O)CCC(=O)OCC(=O)c1ccc(C(C)(C)C)cc1)c1c(N)n(CCCC)c(=O)[nH]c1=O | -33.7 |
| Cc1onc(-c2ccccc2Cl)c1C(=O)Nc1ccc(OCC(=O)N2CCOCC2)cc1 | -3.95 |
| N#Cc1ccc(CN2CCN(C(=O)c3ccc(S(=O)(=O)N4CCCCCC4)cc3)CC2)cc1 | -40.9 |
| COc1ccc2nc(C)cc(Nc3ccccc3O)c2c1.Cl | -20.3 |
| Cc1ccc(S(=O)(=O)n2nc(OC(=O)c3ccccc3F)cc2N)cc1 | 9.49 |
| CCNC(=O)CN(CCc1ccccc1)S(C)(=O)=O | 17.8 |
| O=C(c1cccc(S(=O)(=O)NCc2ccccc2)c1)N1CCN(c2ccc(F)cc2)CC1 | -58.1 |
| Cc1ccc(S(=O)(=O)Nc2cccc(C(=O)NCC3CCCO3)c2)cc1F (stereo not drawn) | 2.12 |
| Cc1cccc(NC(=S)NC2CC3CCCC(C2)N3Cc2ccccc2)c1C (stereo not drawn) | -10.4 |
| O=C(COC(=O)CCc1c[nH]c2ccccc12)Nc1ccccc1C(F)(F)F | -5.09 |

| SMILES | hERG current change (%, negative = inhibition) at 10uM [%] |
| --- | --- |
| CCOc1ccc(OCC)c(NC(=O)CN(c2ccc(C)cc2)S(=O)(=O)c2c(C)noc2C)c1 | 3.31 |
| CCOc1ccccc1NC(=O)NC1CC2CCCC(C1)N2Cc1nnnn1CCc1ccccc1 (stereo not drawn) | -5.67 |
| Cc1ccc([N+](=O)[O-])cc1-c1ccc(/C=N/NC(=O)CN2CCOCC2)o1 | -38.9 |
| Cc1c(Cc2ccccc2)sc(NC(=O)/C=C/c2cccc3ccccc23)c1C(N)=O | 20 |
| COc1cc(CNCCO)cc(Br)c1OCc1cccs1.Cl | -8.81 |
| O=C1c2cccnc2C(Nc2ccc(S(=O)(=O)N3CCCCCC3)cc2)N1Cc1ccccc1 (stereo not drawn) | -9.79 |
| COc1cccc(CNC(=O)C2CCN(c3cnccn3)CC2)c1 | -12.4 |
| COc1ccc(N2CCN(C(=S)NC(=O)c3cccs3)CC2)c([N+](=O)[O-])c1 | -47.8 |
| CC(C)(C)OC(=O)N1CCC(CC2CC(c3cccc(Br)c3)=NO2)(C(=O)NCC2CCCCC2)CC1 (stereo not drawn) | 13.7 |
| COc1ccc(N2C(=O)C3CCCN3C2c2cccc(C)c2)cc1Cl (stereo not drawn) | -31.3 |
| COC(=O)c1sccc1-n1cccc1C(=O)C(=O)N1CCCC1 | 14.3 |
| Fc1cccc(Nc2nc(-c3ccncc3)nc3ccccc23)c1 | 15.4 |
| CN1C(=O)/C(=C/c2ccccc2OCc2cccc(F)c2)N(C)C1=S | 6.02 |
| O=C(c1cccc(C(F)(F)F)c1)C1CCCN(C(=O)CCc2cnccn2)C1 (stereo not drawn) | -15.6 |
| CC(=O)Nc1ccc(S(=O)(=O)N2CCN(S(=O)(=O)N3CCCCCC3)CC2)cc1 | 8.41 |
| COc1cc2c(cc1OC)CN(c1nc(CN3CCOCC3)nc3sc4c(c13)CCCC4)CC2 | -73.6 |
| CCOC(=O)Nc1sc(C)c(C)c1C(N)=O | 9.44 |
| CC(C)=CCN1CCN(Cc2ccc(Oc3ncccn3)cc2)CC1CCO (stereo not drawn) | 9.1 |
| Cc1ccc(NC(=O)CCN2CCOCC2)cc1C | 14.1 |
| CSc1nc(NCC(C)O)c2c3c(sc2n1)CN(C)CC3 (stereo not drawn) | -42 |
| Cc1c(CC(=O)NCCCO)c(=O)oc2cc3c(cc12)CCC(C)(C)O3 | 17.6 |
| CC1(OC(=O)CCc2ccccc2)C(=O)C=C2C=C(c3ccc(C#N)cc3)N(C3CCCC3)C=C2C1=O (stereo not drawn) | -49.7 |
| COc1cccc(-c2nn(-c3ccc(F)cc3)cc2C(=O)NCC2CCCO2)c1 (stereo not drawn) | -49.7 |
| Cc1ccc(C)c(N2CCN(c3nc4ccccc4c(=O)n3Cc3ccccc3)CC2)c1 | 14.1 |

| SMILES | hERG current change (%, negative = inhibition) at 10uM [%] |
| --- | --- |
| O=C(COC(=O)c1cc2c(s1)CCCC2)NCc1ccccc1Cl | 1.44 |
| O=C(/C=C/c1cccc(F)c1)N1CCN(c2ccccn2)CC1 | -118 |
| CCOC(=O)N1CCN(c2c(-c3ccccc3)c3cc(Cl)ccc3[nH]c2=O)CC1 | -11.4 |
| CN1CCN(C(=O)C2CCN(S(=O)(=O)c3ccc(F)cc3)CC2)CC1 | 5.18 |
| O=C(c1ccccc1)N1CCC(CC2CC(c3cccc(Br)c3)=NO2)(C(=O)NCC2CCCCC2)CC1 (stereo not drawn) | -1.49 |
| CC(=O)Nc1ccc(S(=O)(=O)N2CCCN(S(=O)(=O)c3ccc(C)cc3)CC2)cc1 | -72.8 |
| O=C(CN1CCC(C(=O)c2cccc(Cl)c2)CC1)Nc1ccc(C(=O)O)cc1 | 16 |
| CCOC(=O)N1CCN(Cc2nc(N)nc(Nc3ccccc3C)n2)CC1 | -14.9 |
| Cc1c(Cl)cccc1NC(=S)N(CCN(C)C)C(C)c1ccco1 (stereo not drawn) | -55.9 |
| CC(C)(C)OC(=O)CC[C@@H](C(=O)NCCCCCCCCCCC(=O)N1CCN(C(=O)OC(C)(C)C)CC1)n1cc(CCCCCNC(=O)OC(C)(C)C)nn1 | 4.12 |
| COc1cc2c(C(=O)N3CCN(C4CCCCC4)CC3)cn(CC(C)C)c(=O)c2cc1OC | -63.3 |
| COC(=O)Cn1c(=NC(=O)CCS(=O)(=O)c2ccccc2)sc2c(OC)ccc(OC)c21 | 6.2 |
| Oc1oc(-c2ccccc2)nc1/C=N/c1nccs1 | 13.1 |
| CCOC(=O)C1CCN(c2nc3ccccc3nc2C(C#N)C(=O)OCCOC)CC1 (stereo not drawn) | -27.4 |
| COc1ccc2c(Cl)c(C(=O)NN)sc2c1 | 7.88 |
| COc1ccc(O)c(CN2CCN(CCCc3ccccc3)C(CCO)C2)c1 (stereo not drawn) | -68.2 |
| CCOCCc1nnc(NC(=O)c2cccc(F)c2)s1 | 0.0842 |
| CCOc1ccc(NC(=O)NCCN2CCN(c3cccc(C)c3C)CC2)cc1 | -24.3 |
| CCCn1c(NCc2ccc(N(C)C)cc2)nc2ccccc21 | -40.2 |
| CC1CCN(C(=O)C(C)c2ccc([N+](=O)[O-])cc2)CC1 (stereo not drawn) | -3.41 |
| COc1ccc(N(C)S(=O)(=O)c2cccc(C(=O)NCC(c3cccs3)N(C)C)c2)cc1 (stereo not drawn) | -52.3 |
| N#C/C(=C/c1ccc(N2CCOCC2)c([N+](=O)[O-])c1)C(N)=O | -39.8 |
| CS(=O)(=O)N1CCCC(C(=O)NCCCN2CCC(Cc3ccccc3)CC2)C1 (stereo not drawn) | -33.5 |
| COc1ccccc1NC(=O)C(=O)NCc1ccncc1 | -5.14 |

| SMILES | hERG current change (%, negative = inhibition) at 10uM [%] |
| --- | --- |
| O=C(CSc1nnc(-c2cccs2)n1-c1ccccc1)NCC1CCCO1 (stereo not drawn) | -74.1 |
| Cc1cccc(C(=S)N2CCOCC2)n1 | 5.42 |
| Cl.OCCNCCNCc1ccccc1OCc1ccccc1 | 8.83 |
| Cc1ccc2c(c1)N(C(=O)CCC(=O)NCCCN1CCN(C)CC1)CC(C)O2 (stereo not drawn) | 9.95 |
| CCN(CC)C(=O)CSc1ncnc2c1cnn2Cc1ccccc1 | -19.9 |
| CCCCCc1cc(=O)oc2c(C(CCN3CCCC3)c3ccc(N(C)C)cc3)c(OC)cc(OC)c12 (stereo not drawn) | -57.5 |
| COCCC(=O)N1CCC(Oc2ccc(C(=O)N3CCC(N(C)C)C3)cc2)CC1 (stereo not drawn) | 20.7 |
| CN(C)CCCN(C(=O)c1ccc(N2C(=O)CCC2=O)cc1)c1nc2c(F)cccc2s1.Cl | -0.103 |
| CN1CCN(Cc2cccc(Oc3ccc(Cl)cc3)c2)CC1 | 1.98 |
| CCCn1c(C(C)NC(=O)c2ccccc2)n[nH]c1=S (stereo not drawn) | 12.7 |
| CCN1CCN(C(c2cccs2)C(C)NC(=S)Nc2cccc(C)c2C)CC1 (stereo not drawn) | -72.9 |
| O=C(Nc1cccnc1)c1sc(Nc2ccccc2F)nc1-c1ccccc1 | 20.5 |
| CNC(=S)N/N=C/c1ccc(N2CCOCC2)s1 | 51.6 |
| CCCCN1C[C@H](Cc2ccccc2)[C@@H](CC(=O)Nc2ccccc2)C1=O | -25.4 |
| O=C(NCC1CCCO1)c1cccc(Oc2ccc([N+](=O)[O-])cc2Cl)c1 (stereo not drawn) | -72.6 |
| Cc1[nH]c2c(C(=O)N3CCCC(CCC(=O)NCc4ccccc4F)C3)cccc2c1C (stereo not drawn) | 3.39 |
| O=C(CO/N=C/c1ccc(OC(F)F)cc1)NC1CCCC1 | -49 |
| CCOC(=O)c1c(C)[nH]c(C)c1S(=O)(=O)NCC(=O)Nc1ccccn1 | 17.9 |
| COc1cc2c(cc1OC)CN(C(=O)/C=C/c1ccc([N+](=O)[O-])cc1)CC2 | -55.1 |
| O=C(CCN1CCN(C(=O)c2ccco2)CC1)Nc1ccc(F)cc1 | -22.4 |
| Cc1ccc(S(=O)(=O)N2CCC(C(=O)N[C@H](C(=O)NCc3ccco3)C(C)C)CC2)cc1 | -15.9 |
